Experimental data reported in PubChem BioAssay (Tox21).
Values joined by “and” are separate entries in the source; they are usually repeats but may differ in a detail not shown here. Identical values can stand only once. Results filed as inconclusive are left out. Where a call stands in place of a potency, no number is given. Active and inactive are the calls of the source. Unless noted, calls come from the whole dose curve; as a rule, active = well fitted curve in the direction sought with a large enough effect in the repeat runs; inconclusive = weak or mixed curves; inactive = no such curve, though single readings can be large; an effect the other way counts as inactive or inconclusive.

Assays:
[1] = qHTS assay to identify small molecule antagonists of the glucocorticoid receptor (GR) signaling pathway - cell viability counter screen (AID 720693); note: nearly all actives have a fitted effect of over 55% in size
[2] = qHTS assay for identifying genotoxic compounds that show differential cytotoxicity against isogenic chicken DT40 cell lines with known DNA damage response pathways - wild type cell line (AID 743012); note: nearly all actives have a fitted effect of over 60% in size; note: potency is the fitted concentration of half-maximal effect
Summary of the method: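 Wild-type DT40 cells (300/well) exposed to compounds for 40 hours at 37 C/5% CO2. Viability read by CellTiter-Glo luminescence after 30 min at room temperature.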

[3] = qHTS assay for identifying genotoxic compounds that show differential cytotoxicity against isogenic chicken DT40 cell lines with known DNA damage response pathways - Rad54/Ku70 mutant cell line (AID 743015); note: nearly all actives have a fitted effect of over 60% in size; note: potency is the fitted concentration of half-maximal effect
[4] = qHTS assay to identify small molecule antagonists of the androgen receptor (AR) signaling pathway - cell viability counter screen (AID 743033; note: nearly all actives have a fitted effect of over 45% in size)
[5] = target: Androgen receptor (Homo sapiens) (UniProt P10275); test: qHTS assay to identify small molecule agonists of the androgen receptor (AR) signaling pathway using the MDA cell line (AID 743040; note: nearly all actives have a fitted effect of over 20% in size)
Chain of Androgen receptor (Homo sapiens) (P10275 whole entry, looked up): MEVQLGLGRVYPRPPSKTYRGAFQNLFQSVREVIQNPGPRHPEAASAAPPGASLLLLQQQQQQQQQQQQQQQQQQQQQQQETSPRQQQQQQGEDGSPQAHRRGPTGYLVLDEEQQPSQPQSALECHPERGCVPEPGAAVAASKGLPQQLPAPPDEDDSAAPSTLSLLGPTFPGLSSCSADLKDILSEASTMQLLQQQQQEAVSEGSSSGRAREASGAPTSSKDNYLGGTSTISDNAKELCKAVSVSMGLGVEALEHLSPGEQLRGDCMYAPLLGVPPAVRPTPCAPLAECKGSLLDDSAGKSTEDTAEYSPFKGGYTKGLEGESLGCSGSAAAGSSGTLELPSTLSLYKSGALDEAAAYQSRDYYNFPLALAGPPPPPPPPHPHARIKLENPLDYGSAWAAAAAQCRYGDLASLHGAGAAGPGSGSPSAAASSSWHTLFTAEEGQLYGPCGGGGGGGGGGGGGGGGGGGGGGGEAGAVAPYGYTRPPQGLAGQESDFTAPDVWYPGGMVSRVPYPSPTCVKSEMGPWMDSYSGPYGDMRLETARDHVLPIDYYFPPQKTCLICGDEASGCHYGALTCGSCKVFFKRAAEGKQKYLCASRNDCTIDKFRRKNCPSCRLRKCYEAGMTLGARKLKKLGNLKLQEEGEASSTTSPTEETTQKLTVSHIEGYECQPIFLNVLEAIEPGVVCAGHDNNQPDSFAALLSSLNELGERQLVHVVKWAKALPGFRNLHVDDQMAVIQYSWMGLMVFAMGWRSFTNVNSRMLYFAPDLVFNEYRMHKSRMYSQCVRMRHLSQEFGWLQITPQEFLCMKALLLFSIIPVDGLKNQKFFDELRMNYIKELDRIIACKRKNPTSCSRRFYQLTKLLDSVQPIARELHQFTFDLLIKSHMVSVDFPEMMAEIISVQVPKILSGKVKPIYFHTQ
Summary of the method: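 Cells plated, 5 h at 37C/0% CO2; compound or DMSO pinned; 16 h at 37C; ONE-Glo added; luminescence measured after 30 min at room temperature. Reporter line: MDA-kb2 with MMTV-luciferase responsive to AR and GR.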

[6] = qHTS assay to identify small molecule antagonists of the androgen receptor (AR) signaling pathway using the MDA cell line - cell viability counter screen (AID 743041; note: nearly all actives have a fitted effect of over 45% in size; note: potency is the fitted concentration of half-maximal effect)
Summary of the method: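 Cells were plated at 3,000 per well and left 5 h. Compounds in DMSO were then pinned in, followed by R1881. After 16 h at 37C, CellTiter-Fluor fluorescence gave viability.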

[7] = target: Androgen receptor (Homo sapiens) (UniProt P10275); test: qHTS assay to identify small molecule antagonists of the androgen receptor (AR) signaling pathway using the MDA cell line (AID 743042; note: nearly all actives have a fitted effect of over 55% in size; note: potency is the fitted concentration of half-maximal effect)
Summary of the method: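 Antagonist mode: compounds plus R1881 agonist added to MDA-kb2 AR-luc cells, incubated 16 h at 37C. Luciferase reporter luminescence quantified, with multiplexed CellTiter-Fluor readout for cell viability.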

[8] = qHTS assay to identify small molecule antagonists of the thyroid receptor (TR) signaling pathway - cell viability counter screen (AID 743064); note: nearly all actives have a fitted effect of over 50% in size; note: potency is the fitted concentration of half-maximal effect
Summary of the method: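 GH3.TRE-Luc cells, 4 h pre-plating; cpd + T3 1 nM final; 37 °C 23.5 h; CellTiter-Fluor 30 min; fluorescence read.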

[9] = qHTS assay for identifying genotoxic compounds that show differential cytotoxicity against isogenic chicken DT40 cell lines with known DNA damage response pathways - Rev3 mutant cell line (AID 743014); note: nearly all actives have a fitted effect of over 55% in size; note: potency is the fitted concentration of half-maximal effect
[10] = target: Androgen receptor (Homo sapiens) (UniProt P10275); test: qHTS assay to identify small molecule antagonists of the androgen receptor (AR) signaling pathway (AID 743035; active = well fitted inhibition curve with a large enough effect in the signal ratio in the repeat runs, not every such curve was filed as active; the % refers to the signal ratio; note: potency is the fitted concentration of half-maximal effect)
Summary of the method: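 HEK293 cells stably carrying UAS-beta-lactamase reporter, 2,000/well, given compounds plus R1881 agonist and incubated 16 h at 37C. LiveBLAzer B/G FRET substrate then added for 2 h at room temperature before fluorescence reading.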

Structure (SMILES) | Potency [1] | Potency [2] | Potency [3] | Potency [4] | outcome [5] | Potency [6] | Potency [7] | Potency [8] | Potency [9] | Potency [10]
Nc1c(Cl)c(F)nc(OCC(=O)O)c1Cl | inactive | inactive | inactive | inactive | inactive | inactive | inactive | inactive | – | –
CC1=C2[C@H]3OC(=O)[C@@H](C)[C@@H]3CC[C@@]2(C)C=CC1=O | inactive | inactive | inactive | inactive | – | inactive | – | inactive | – | –
CC(C)C(C)(N)C#N (configuration not stated) | inactive | inactive | – | inactive | – | – | – | inactive | inactive | –
O=c1[nH]c2ccccc2o1 | inactive | inactive | – | – | – | inactive | – | inactive | inactive | –
CN1COCN(Cc2cnc(Cl)s2)/C1=N\[N+](=O)[O-] | inactive | inactive | inactive | inactive | – | inactive | – | inactive | – | –
O=C(O)C(F)(F)C(F)(F)C(F)(F)C(F)(F)C(F)(F)C(F)(F)F | inactive | – | inactive | inactive | – | inactive | – | inactive | inactive | –
NC1(c2ccccc2)CCCCC1 | inactive | 60.6 µM (active) | – | inactive | – | inactive | – | 42.9 µM (active) | – | –
CCCCCCC(=O)CCCCCC/C=C/C[C@@H](O)[C@H](O)[C@@](N)(CO)C(=O)O | inactive | – | 26.6 nM (active) and 13.3 nM (active) | inactive | – | inactive | – | inactive | 21.1 nM (active) and 11.9 nM (active) | –
CS(=O)(=O)c1ccc(C(=O)C2C(=O)CCCC2=O)c(Cl)c1COCC(F)(F)F | inactive | inactive | inactive | inactive | – | inactive | – | inactive | – | –
CCN(CCO)CCO | inactive | inactive | – | inactive | – | inactive | – | inactive | – | –
C=CCc1cc(OC)c2c(c1)OCO2 | inactive | – | inactive | inactive | – | inactive | – | inactive | inactive | –
[P]#[In] | inactive | inactive | inactive | inactive | – | inactive | – | inactive | – | –
CCC1(c2ccccc2)C(=O)N(COC)C(=O)N(COC)C1=O | inactive | – | inactive | inactive | inactive | inactive | inactive | – | inactive | inactive
CN(C)CCc1c[nH]c2cccc(OP(=O)(O)O)c12 | inactive | – | inactive | inactive | – | inactive | – | inactive | inactive | –
CCCCCCCCSC(=O)Oc1cc(Cl)nnc1-c1ccccc1 | inactive | 54.5 µM (active) | – | inactive | – | inactive | – | inactive | 54.5 µM (active) | –
CCOP(=S)(OCC)Oc1ccc(Cl)cc1Cl | inactive | – | inactive | inactive | – | inactive | – | inactive | inactive | –
CNC(=O)O/N=C(/CSC)C(C)(C)C | inactive | inactive | inactive | – | inactive | inactive | inactive | inactive | – | inactive

Structure (SMILES) | Potency [1] | Potency [2] | Potency [3] | Potency [4] | outcome [5] | Potency [6] | Potency [7] | Potency [8] | Potency [9] | Potency [10]
COC1=CC(=O)O[C@@H](/C=C/c2ccccc2)C1 | inactive | inactive | – | – | – | inactive | – | – | – | –
Cc1ccc(S(=O)(=O)N[C@@H](CCCCN)C(=O)CCl)cc1 | inactive | 5.96 µM (active) | – | – | inactive | 21.1 µM (active) | 23.7 µM (active) | 16.8 µM (active) | 10.6 µM (active) | 21.3 µM (active)
CC(C)[C@]12CC(=O)[C@H](C)[C@H]1C2 | inactive | – | inactive | inactive | – | inactive | – | inactive | inactive | –
CCOC(=O)C(Cl)Cc1cc(-n2nc(C)n(C(F)F)c2=O)c(F)cc1Cl (configuration not stated) | inactive | 54.5 µM (active) | – | – | – | inactive | – | inactive | 61.1 µM (active) | –
COc1ccccc1OC | inactive | – | inactive | inactive | – | inactive | – | inactive | inactive | –
O=C(NC(=O)c1c(F)cccc1F)Nc1cc(Cl)c(F)c(Cl)c1F | inactive | 8.42 µM (active) | – | inactive | – | inactive | – | inactive | – | –
CCN[C@@H](C)Cc1cccc(C(F)(F)F)c1 | inactive | – | 21.3 µM (active) | inactive | – | inactive | – | inactive | 16.9 µM (active) | –
Cn1c(CCCC(=O)O)nc2cc(N(CCCl)CCCl)ccc21 | inactive | 26.6 µM (active) | – | – | – | inactive | – | inactive | 3.35 µM (active) | –
COc1cccc([C@@]2(O)CCCC[C@@H]2CN(C)C)c1 | inactive | – | inactive | inactive | inactive | inactive | inactive | inactive | inactive | inactive
Cc1ccc2c(c1)C1CN(C)CCC1N2 (configuration not stated) | inactive | inactive | inactive | inactive | – | – | – | inactive | – | –
C=C(Cl)CCl | inactive | – | inactive | inactive | – | inactive | – | – | inactive | –
O=C(O)CBr | inactive | inactive | – | inactive | – | inactive | – | inactive | inactive | –
Oc1ccc(Cc2ccc(O)cc2)cc1 | inactive | inactive | – | inactive | – | inactive | – | inactive | inactive | –
CC(C)(C1CCC(O)CC1)C1CCC(O)CC1 (configuration not stated) | inactive | inactive | inactive | – | – | inactive | – | inactive | – | –
NC(=O)CS(=O)C(c1ccccc1)c1ccccc1 (configuration not stated) | inactive | – | inactive | inactive | – | inactive | – | inactive | inactive | –
COc1cc(CCN)cc(OC)c1OC | inactive | – | inactive | inactive | – | inactive | – | inactive | inactive | –
CCCCCCCCBr | – | inactive | inactive | inactive | – | inactive | – | inactive | inactive | –
